Results published in ChEMBL document CHEMBL1961873, “Compounds: GSK PKIS; Assays: Nanosyn kinase panel” (2012).

Tests used:
[1] = target: Sphingosine kinase 1 (Homo sapiens) (UniProt Q9NYA1); settings: at 1 µM;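 also: mean SPHK1 inhibition value reported from the GSK PKIS kinase panel screen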
[2] = target: T1, Sphingosine kinase 2 (Homo sapiens) (UniProt Q9NRA0); settings: at 0.1 µM
T1 sequence (whole entry): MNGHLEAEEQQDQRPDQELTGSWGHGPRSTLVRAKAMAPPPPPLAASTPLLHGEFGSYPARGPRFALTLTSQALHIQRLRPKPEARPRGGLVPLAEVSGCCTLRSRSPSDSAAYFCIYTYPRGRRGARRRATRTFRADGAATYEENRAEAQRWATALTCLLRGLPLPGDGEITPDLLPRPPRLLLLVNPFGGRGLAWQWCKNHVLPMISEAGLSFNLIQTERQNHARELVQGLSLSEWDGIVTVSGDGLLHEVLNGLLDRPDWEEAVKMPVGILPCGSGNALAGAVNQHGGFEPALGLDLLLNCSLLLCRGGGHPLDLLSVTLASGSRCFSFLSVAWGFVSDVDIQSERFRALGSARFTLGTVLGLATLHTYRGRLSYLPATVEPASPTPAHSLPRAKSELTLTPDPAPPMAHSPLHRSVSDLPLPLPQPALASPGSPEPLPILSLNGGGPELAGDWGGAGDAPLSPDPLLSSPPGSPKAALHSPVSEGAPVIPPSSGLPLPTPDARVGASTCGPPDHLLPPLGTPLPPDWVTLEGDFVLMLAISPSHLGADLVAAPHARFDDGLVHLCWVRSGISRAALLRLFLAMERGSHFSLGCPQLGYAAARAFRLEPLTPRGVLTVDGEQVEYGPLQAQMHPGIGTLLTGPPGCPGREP

[3] = target: T1, Sphingosine kinase 2 (Homo sapiens); settings: at 1 µM
[4] = target: Casein kinase II subunit alpha (Homo sapiens) (UniProt P68400); settings: at 0.1 µM
Casein kinase II subunit alpha (Homo sapiens), sequence (P68400 whole entry, looked up): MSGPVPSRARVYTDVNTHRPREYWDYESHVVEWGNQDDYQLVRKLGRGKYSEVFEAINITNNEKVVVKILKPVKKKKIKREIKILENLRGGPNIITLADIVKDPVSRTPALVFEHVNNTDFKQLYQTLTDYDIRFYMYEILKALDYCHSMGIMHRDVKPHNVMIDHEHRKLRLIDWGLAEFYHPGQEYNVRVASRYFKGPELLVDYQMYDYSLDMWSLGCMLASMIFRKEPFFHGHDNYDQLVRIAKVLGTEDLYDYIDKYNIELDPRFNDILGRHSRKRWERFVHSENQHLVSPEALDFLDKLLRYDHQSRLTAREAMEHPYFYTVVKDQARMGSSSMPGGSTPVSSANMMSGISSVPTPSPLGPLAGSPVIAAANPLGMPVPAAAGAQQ

[5] = target: Casein kinase II subunit alpha (Homo sapiens) (UniProt P68400); settings: at 1 µM
[6] = target: T2, Inhibitor of nuclear factor kappa-B kinase subunit alpha (Homo sapiens) (UniProt O15111); settings: at 0.1 µM
T2 sequence (whole entry): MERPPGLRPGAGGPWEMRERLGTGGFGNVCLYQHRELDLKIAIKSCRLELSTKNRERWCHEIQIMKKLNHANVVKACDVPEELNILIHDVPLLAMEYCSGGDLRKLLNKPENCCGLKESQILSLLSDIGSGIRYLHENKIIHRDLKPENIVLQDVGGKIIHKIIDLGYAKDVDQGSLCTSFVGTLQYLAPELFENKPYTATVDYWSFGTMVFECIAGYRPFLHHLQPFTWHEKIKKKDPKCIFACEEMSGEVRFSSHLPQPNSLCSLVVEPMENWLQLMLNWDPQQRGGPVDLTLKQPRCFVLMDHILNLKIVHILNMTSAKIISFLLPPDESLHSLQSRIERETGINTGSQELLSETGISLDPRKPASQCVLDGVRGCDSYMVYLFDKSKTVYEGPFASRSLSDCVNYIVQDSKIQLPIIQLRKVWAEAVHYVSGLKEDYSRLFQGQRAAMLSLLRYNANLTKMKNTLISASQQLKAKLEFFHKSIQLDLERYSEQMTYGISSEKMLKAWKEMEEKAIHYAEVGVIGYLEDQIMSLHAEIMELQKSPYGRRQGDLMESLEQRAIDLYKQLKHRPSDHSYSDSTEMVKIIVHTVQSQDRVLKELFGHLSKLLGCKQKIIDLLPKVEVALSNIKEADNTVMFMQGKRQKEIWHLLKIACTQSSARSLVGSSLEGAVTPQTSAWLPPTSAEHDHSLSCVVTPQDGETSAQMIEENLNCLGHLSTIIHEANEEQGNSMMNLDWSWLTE

[7] = target: T2, Inhibitor of nuclear factor kappa-B kinase subunit alpha (Homo sapiens); settings: at 1 µM
[8] = target: T3, Inhibitor of nuclear factor kappa-B kinase subunit beta (Homo sapiens) (UniProt O14920); settings: at 0.1 µM
T3 sequence (whole entry): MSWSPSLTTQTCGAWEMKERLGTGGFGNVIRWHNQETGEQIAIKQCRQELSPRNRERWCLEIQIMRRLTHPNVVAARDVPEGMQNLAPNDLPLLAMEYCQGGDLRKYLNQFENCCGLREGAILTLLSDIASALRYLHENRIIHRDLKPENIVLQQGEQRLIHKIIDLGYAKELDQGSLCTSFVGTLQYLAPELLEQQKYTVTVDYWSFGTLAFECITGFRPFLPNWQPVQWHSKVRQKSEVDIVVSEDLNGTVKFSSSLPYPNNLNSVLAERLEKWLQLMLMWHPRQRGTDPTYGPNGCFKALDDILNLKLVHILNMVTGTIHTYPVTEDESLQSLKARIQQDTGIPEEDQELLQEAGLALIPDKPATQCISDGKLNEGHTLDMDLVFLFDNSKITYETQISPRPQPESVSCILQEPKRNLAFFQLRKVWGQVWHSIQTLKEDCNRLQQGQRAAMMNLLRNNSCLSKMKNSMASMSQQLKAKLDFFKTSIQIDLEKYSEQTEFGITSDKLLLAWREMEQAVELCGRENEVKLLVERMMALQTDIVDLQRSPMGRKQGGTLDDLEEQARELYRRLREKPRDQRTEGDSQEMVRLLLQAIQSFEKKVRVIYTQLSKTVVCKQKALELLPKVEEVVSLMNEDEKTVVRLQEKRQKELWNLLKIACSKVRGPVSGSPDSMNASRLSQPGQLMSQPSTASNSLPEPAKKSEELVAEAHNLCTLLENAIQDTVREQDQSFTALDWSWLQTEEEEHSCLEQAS

[9] = target: T3, Inhibitor of nuclear factor kappa-B kinase subunit beta (Homo sapiens); settings: at 1 µM
[10] = target: T4, Inhibitor of nuclear factor kappa-B kinase subunit epsilon (Homo sapiens) (UniProt Q14164); settings: at 0.1 µM
T4 sequence (whole entry): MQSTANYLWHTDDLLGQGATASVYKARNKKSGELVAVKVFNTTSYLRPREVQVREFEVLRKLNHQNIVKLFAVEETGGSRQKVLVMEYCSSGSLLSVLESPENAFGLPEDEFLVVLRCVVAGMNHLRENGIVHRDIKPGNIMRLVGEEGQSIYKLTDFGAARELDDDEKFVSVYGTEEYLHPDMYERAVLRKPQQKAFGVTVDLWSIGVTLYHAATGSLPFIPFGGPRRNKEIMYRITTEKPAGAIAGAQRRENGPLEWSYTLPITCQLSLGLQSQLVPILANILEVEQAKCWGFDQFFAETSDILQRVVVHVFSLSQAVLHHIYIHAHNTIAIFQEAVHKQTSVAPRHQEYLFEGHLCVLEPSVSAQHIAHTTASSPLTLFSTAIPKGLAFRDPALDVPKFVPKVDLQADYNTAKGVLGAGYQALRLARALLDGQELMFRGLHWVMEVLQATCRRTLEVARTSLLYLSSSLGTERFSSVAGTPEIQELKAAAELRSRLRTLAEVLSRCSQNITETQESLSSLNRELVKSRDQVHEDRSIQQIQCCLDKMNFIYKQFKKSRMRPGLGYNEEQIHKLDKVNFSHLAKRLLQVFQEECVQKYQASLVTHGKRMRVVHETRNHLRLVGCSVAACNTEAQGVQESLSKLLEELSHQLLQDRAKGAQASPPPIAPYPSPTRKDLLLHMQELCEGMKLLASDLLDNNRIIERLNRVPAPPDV

[11] = target: T4, Inhibitor of nuclear factor kappa-B kinase subunit epsilon (Homo sapiens); settings: at 1 µM
[12] = target: T5, Serine/threonine-protein kinase Nek1 (Homo sapiens) (UniProt Q96PY6); settings: at 0.1 µM
T5 sequence (whole entry): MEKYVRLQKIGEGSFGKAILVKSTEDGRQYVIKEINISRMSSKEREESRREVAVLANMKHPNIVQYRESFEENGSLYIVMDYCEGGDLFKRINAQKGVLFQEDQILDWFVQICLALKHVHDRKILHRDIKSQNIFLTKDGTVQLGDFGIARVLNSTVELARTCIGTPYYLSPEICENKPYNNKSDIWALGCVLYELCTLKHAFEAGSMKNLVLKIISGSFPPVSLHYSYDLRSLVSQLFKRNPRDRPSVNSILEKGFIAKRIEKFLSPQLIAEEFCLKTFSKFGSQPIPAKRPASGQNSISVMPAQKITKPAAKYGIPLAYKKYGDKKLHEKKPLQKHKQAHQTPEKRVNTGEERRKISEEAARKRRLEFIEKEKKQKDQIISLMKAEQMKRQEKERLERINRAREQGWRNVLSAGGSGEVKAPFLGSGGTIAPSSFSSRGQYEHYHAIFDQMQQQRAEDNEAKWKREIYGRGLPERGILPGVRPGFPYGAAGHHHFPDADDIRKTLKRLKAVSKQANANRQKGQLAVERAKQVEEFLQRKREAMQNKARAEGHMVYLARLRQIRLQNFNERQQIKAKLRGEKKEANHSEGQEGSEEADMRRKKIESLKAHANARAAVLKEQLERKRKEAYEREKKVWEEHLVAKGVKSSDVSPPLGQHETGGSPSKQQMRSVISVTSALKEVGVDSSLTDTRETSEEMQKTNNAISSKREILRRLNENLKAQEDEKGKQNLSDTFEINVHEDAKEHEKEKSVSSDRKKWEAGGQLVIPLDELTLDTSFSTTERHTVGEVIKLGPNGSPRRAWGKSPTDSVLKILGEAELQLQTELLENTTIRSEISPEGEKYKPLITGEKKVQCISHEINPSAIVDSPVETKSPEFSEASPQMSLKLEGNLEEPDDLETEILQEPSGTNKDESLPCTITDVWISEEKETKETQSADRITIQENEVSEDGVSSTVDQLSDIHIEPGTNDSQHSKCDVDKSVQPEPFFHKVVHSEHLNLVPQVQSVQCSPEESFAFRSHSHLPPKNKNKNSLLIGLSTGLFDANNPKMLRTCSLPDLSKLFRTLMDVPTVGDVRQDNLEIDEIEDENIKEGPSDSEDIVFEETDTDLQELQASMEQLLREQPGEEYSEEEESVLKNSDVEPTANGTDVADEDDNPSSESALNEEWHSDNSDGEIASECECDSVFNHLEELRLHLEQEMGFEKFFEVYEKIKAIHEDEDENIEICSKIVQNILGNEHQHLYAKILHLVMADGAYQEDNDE

[13] = target: T5, Serine/threonine-protein kinase Nek1 (Homo sapiens); settings: at 1 µM
[14] = target: T6, Serine/threonine-protein kinase Nek2 (Homo sapiens) (UniProt P51955); settings: at 0.1 µM
T6 sequence (whole entry): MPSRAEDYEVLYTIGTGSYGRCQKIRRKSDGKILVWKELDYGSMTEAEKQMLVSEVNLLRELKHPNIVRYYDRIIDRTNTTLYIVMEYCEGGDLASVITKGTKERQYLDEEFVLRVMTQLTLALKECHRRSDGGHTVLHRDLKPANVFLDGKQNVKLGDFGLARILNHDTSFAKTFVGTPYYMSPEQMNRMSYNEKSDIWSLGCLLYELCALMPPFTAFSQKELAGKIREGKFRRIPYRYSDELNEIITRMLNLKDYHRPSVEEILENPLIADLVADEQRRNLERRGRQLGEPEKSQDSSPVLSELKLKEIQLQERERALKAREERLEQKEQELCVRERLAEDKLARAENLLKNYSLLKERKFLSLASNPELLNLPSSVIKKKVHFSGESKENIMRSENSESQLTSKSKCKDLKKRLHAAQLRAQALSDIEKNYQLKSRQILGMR

[15] = target: T6, Serine/threonine-protein kinase Nek2 (Homo sapiens); settings: at 1 µM
[16] = target: Serine/threonine-protein kinase Nek6 (Homo sapiens) (UniProt Q9HC98); settings: at 0.1 µM
Serine/threonine-protein kinase Nek6 (Homo sapiens), sequence (Q9HC98 whole entry): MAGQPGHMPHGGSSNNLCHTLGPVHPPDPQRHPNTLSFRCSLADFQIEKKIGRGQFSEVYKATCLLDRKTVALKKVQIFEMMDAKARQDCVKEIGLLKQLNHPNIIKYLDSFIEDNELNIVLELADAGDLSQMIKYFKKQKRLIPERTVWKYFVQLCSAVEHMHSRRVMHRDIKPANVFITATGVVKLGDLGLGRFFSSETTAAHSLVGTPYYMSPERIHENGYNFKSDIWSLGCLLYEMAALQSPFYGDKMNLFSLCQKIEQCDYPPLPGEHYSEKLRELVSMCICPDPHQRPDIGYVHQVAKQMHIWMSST

[17] = target: Serine/threonine-protein kinase Nek6 (Homo sapiens) (UniProt Q9HC98); settings: at 1 µM
[18] = target: Serine/threonine-protein kinase Nek7 (Homo sapiens) (UniProt Q8TDX7); settings: at 1 µM
Serine/threonine-protein kinase Nek7 (Homo sapiens), sequence (Q8TDX7 whole entry, looked up): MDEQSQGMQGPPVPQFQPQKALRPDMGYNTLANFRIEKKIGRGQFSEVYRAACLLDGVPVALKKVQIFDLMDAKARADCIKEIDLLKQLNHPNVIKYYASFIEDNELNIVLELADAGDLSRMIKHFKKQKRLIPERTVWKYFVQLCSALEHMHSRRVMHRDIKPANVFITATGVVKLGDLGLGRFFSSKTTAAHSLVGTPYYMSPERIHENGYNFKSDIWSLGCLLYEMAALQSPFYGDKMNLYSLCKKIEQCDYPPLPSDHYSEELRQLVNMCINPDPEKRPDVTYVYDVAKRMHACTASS

[19] = target: T7, Serine/threonine-protein kinase Nek9 (Homo sapiens) (UniProt Q8TD19); settings: at 0.1 µM;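 also: reported value is the mean percent inhibition of NEK9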
T7 sequence (whole entry): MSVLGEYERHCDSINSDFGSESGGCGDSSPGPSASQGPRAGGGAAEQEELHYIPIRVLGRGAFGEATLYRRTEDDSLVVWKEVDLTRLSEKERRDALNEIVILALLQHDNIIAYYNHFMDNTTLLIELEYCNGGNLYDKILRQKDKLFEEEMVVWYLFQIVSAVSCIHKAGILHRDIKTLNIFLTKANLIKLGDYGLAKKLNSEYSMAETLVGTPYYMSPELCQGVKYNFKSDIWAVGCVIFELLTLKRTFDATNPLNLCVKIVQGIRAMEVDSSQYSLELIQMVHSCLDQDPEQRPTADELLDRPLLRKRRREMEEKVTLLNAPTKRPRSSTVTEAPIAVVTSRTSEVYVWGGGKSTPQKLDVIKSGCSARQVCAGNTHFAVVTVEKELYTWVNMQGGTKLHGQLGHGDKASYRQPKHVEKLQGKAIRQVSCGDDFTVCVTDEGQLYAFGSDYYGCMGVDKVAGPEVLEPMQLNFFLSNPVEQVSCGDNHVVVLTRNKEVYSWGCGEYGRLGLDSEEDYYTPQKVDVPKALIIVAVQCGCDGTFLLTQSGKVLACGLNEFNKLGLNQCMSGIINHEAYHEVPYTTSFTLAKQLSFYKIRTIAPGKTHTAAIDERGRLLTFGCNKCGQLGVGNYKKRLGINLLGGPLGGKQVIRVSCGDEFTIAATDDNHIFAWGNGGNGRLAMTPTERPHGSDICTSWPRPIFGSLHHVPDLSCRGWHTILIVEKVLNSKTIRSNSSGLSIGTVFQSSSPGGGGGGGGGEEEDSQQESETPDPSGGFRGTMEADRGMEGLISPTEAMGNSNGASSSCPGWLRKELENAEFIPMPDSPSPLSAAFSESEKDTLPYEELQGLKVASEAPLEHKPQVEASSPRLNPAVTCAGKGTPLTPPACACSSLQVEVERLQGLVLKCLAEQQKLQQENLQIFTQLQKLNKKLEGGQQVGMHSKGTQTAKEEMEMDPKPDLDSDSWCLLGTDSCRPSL

[20] = target: Serine/threonine-protein kinase Nek7 (Homo sapiens) (UniProt Q8TDX7); settings: at 0.1 µM

Sphingosine kinase 1 (Homo sapiens), sequence (Q9NYA1 whole entry): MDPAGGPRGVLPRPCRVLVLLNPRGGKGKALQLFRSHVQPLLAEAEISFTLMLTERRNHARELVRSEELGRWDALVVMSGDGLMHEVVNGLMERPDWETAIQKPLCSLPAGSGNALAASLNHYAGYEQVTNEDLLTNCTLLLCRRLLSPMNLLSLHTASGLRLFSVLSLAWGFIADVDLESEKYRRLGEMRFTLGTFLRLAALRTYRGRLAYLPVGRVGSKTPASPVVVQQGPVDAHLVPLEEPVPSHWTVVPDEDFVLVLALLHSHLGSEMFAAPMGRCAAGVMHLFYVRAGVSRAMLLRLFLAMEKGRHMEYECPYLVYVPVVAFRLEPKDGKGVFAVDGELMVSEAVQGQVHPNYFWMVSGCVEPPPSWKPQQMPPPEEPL

SMILES | inhibition [1] [%] | inhibition [2] [%] | inhibition [3] [%] | inhibition [4] [%] | inhibition [5] [%] | inhibition [6] [%] | inhibition [7] [%] | inhibition [8] [%] | inhibition [9] [%] | inhibition [10] [%] | inhibition [11] [%] | inhibition [12] [%] | inhibition [13] [%] | inhibition [14] [%] | inhibition [15] [%] | inhibition [16] [%] | inhibition [17] [%] | inhibition [18] [%] | inhibition [19] [%] | inhibition [20] [%]
C/C(Nc1ccc(S(N)(=O)=O)cc1)=C1/C(=O)Nc2ccccc21 | 2.7 | 0.02 | 0.53 | -0.1 | 7.42 | 4.91 | 2.59 | -0.76 | 1.17 | -2.73 | 2.23 | -0.12 | 0.52 | -0.14 | 0.19 | -4.26 | -0.83 | -0.23 | 2.83 | –
CN(C)CCOc1ccc(-c2cc(-c3ccc4c(c3)CCC4=NO)c(-c3ccncc3)o2)cc1 | -2.32 | -0.68 | 0.96 | -3 | 0.33 | -4.03 | – | -1.54 | -1.92 | -1.86 | 0 | 0.25 | 0.32 | -0.54 | 0.32 | -0.38 | -0.66 | 0.51 | -0.48 | -2.05
